This is a sample that favours compounds with a hit; in the whole collection about 2.1% have one here.
IDE act = activators of human insulin-degrading enzyme in cells; P14735; HEK cells, FAbeta-B cleavage, fluorescence polarization; 0% vehicle, 100% cell-free pure enzyme wells; activation, % at 5.96 µM; 340,000 compounds, 0.073% hits; AID 493087;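 active = activation above the mean of all tested compounds plus 3 SD, set per screening campaign, cut at about 17% in these data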
Mot1-301 SUMO = blocks SUMOylation pathway, rescuing yeast Mot1-301 growth; S. cerevisiae Mot1-301 growth rescue, ATP luminescence, 38.5C; percent above DMSO median, 100 means doubled; growth rescue, % at 18.8 µM; 320,000 compounds, 1% hits; AID 2716;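 active = every valid replicate shows activation above 250% relative to neutral control wells; inactive = the rest, any valid replicate at or below 250%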;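 also: OY570 slx delta 5 strain wells were the positive control but not used for scaling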
HDAC3 inh = inhibitors of human histone deacetylase 3; O15379; recombinant HDAC3, fluorogenic peptide/trypsin coupled, fluorescence; inhibition, % at 8.3 µM; 320,000 compounds, 0.15% hits; AID 2718; in the data active = inhibition above about 26%, passing the limit was not always enough
LANA-H2B inh = blocks KSHV LANA binding to histone H2A/H2B; 320,000 compounds, 0.6% hits; AID 2629; cell-free LANA-H2A/H2B peptide, fluorescence polarization; inhibition, % (concentration not given with the values); Q9QR71; in the data active = inhibition mostly above about 10%, no sharp cut-off; inactive = mostly below about 6.7%
IDE inh = cellular human IDE inhibition; HEK cells, FAbetaB cleavage, fluorescence polarization; inhibition, % at 5.59 µM; P14735; 320,000 compounds, 0.41% hits;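 active = percent inhibition above the average of all tested compounds plus 3 SD, set per screening campaign, cut at about 16% in these data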;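 also: IDE supplied by intact live HEK cells; FP after avidin binding of uncleaved biotin substrate so inhibition keeps polarization high; 0% = DMSO wells and 100% = 60 µM reference IDE inhibitor Ii1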
Mot1 SUMO dose = inhibits SUMO pathway, affecting Mot1-301 yeast growth. AID 493004. S. cerevisiae Mot1-301 galactose growth, ATP luminescence, 24 h; -100 = growth of slx-deleted rescue strain. growth activity, percent, % at 42 µM. 2,300 tested, under 10 active. shares compounds with Mot1-301 SUMO;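 active = Signal drops as the depositor expects, and the fitted half-maximal dose is no more than ten times the top valid tested dose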;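 also: more negative values mean stronger growth rescue toward the control strain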
* = called active by the depositor; . = not tested or not shown; + = active, no number; [ ] = another dose, or the depositor's remark.

SMILES | IDE act | Mot1-301 SUMO | HDAC3 inh | LANA-H2B inh | IDE inh | Mot1 SUMO dose
COc1ccc2c(c1OC)C(=O)N(c1nc(SC)n[nH]1)C2=O | 11.6 | -14.8 | -0.4 | -2.5 | -0.5 | .
O=C1CCCC(=O)N1c1ccc(F)cc1 | -4.5 | -7.9 | -1.4 | 1.6 | 0.8 | .
O=C(CCc1ccccc1)N1CCN(c2ccccc2F)CC1 | 3.0 | 793.0* | 1.4 | 1.6 | 4.7 | 0.0
O=C(O)CCC(=O)Nc1cccc(C(=O)Nc2ccc(Br)cc2)c1 | 7.1 | 795.9* | -2.9 | 4.2 | 2.7 | 0.2
COCC(C)n1c(SCC(=O)NNC(=O)c2ccccc2)nc2ccccc2c1=O (stereo not given) | 0.3 | 439.2* | 8.7 | -3.6 | -3.1 | -0.1
COc1ccc(C(=O)Sc2ccc(C)cc2)cc1OC | 7.5 | . | 1.5 | 2.7 | 4.9 | .
O=C(OCc1nnc(-c2ccc(Br)cc2)o1)c1ccco1 | -1.1 | 0.9 | 0.3 | 2.3 | 0.3 | .
COc1ccc(NC(=O)CN2CCN(CC(=O)Nc3ccccc3OC)CC2)c(OC)c1 | 4.5 | . | . | . | . | .
O=C(OCC(=O)c1cccc2ccccc12)c1ccc(CO)cc1 | 8.5 | -4.1 | 11.7 | 1.2 | 2.5 | .
Cc1nnc(C)n1/N=C/c1cc2ccccc2nc1Cl | 2.3 | 607.7* | 3.7 | -3.5 | 6.9 | -0.3
Cc1ccc(C(=O)Nc2ccc3c(c2)OCCO3)c(Cl)c1 | 2.5 | 407.6* | 0.5 | -3.8 | 1.4 | -1.4
COc1ccc(C2CC(c3ccccc3)=NN2C(=S)Nc2ccccc2)cc1 (stereo not given) | 8.5 | . | 0.4 | -2.9 | 2.5 | .
O=C(NCCCN1CCOCC1)C1CCC(=O)N1CCc1ccccc1 (stereo not given) | -1.9 | 407.9* | -0.4 | -2.1 | 0.9 | -0.8
O=C(O)CNS(=O)(=O)Cc1ccccc1 | 0.0 | 917.5* | . | -5.1 | -5.8 | -0.7
O=C(CSc1nnnn1C1CC2CCC1C2)Nc1ccnc2ccccc12 (stereo not given) | -5.1 | 775.2* | 10.8 | -1.9 | 7.8 | -0.4
N#C/C(=C\c1c(N(Cc2ccccc2)Cc2ccccc2)nc2ccccn2c1=O)C(N)=O | -3.9 | . | 3.5 | -3.0 | 4.9 | 0.1
CS(=O)(=O)Nc1ccccc1Oc1ccccc1 | 8.0 | 188.4 | 6.1 | 2.6 | 1.4 | .
CCN(CC)C(=O)CSc1nnc(SCc2ccc(Cl)cc2)s1 | 4.0 | 509.9* | -6.5 | -3.3 | 0.4 | -0.2
Cc1ccc2nc3c(cc(C(=O)NCCN4CCOCC4)c(=N)n3CCCN3CCOCC3)c(=O)n2c1 | 3.5 | 674.3* | 3.1 | 5.9 | 3.4 | 0.0
Cc1ccc(S(=O)(=O)n2nc(OC(=O)c3ccccc3C)cc2N)cc1 | -6.3 | 16.4 | 5.0 | -3.0 | 0.9 | .
O=C(NCCc1ccccc1)/C(=C\c1cccc([N+](=O)[O-])c1)NC(=O)c1ccco1 | -1.9 | -17.2 | 5.0 | 0.0 | 0.8 | .
Cc1ccc(/C=N/NC(=O)NC23CC4CC(CC(C4)C2)C3)o1 | 0.1 | 742.9* | 13.2 | -1.2 | 0.6 | -0.6
CCOCCCNC(=O)C1CCCN(S(=O)(=O)c2ccc(-n3cnnn3)cc2)C1 (stereo not given) | 2.0 | -5.4 | -2.8 | 4.5 | 0.1 | .
Cc1ccc(NC(=O)C(CC(C)C)NC(=O)C2CCC(C)CC2)nc1 (stereo not given) | 1.7 | 634.2* | 2.2 | 1.1 | 3.4 | 0.3
CCC(=O)c1ccc(OC(=O)N2CCOCC2)cc1 | 1.6 | 4.7 | 3.9 | 1.4 | 0.8 | .
O=C(N/C(=C/c1ccc2c(c1)OCO2)C(=O)N1CCOCC1)c1cccs1 | 4.5 | 765.4* | 12.4 | 1.7 | 2.7 | -0.8
S=C1NC2(CCCCCC2)N=C1c1ccccc1 | 1.5 | 47.9 | 0.7 | 2.2 | 1.9 | .
CC(=O)N1CCc2cc(S(=O)(=O)Nc3ccc(C)cc3C)ccc21 | 4.7 | -13.5 | -6.1 | 3.3 | 2.4 | .
CCCCCCC(C)n1[nH]c(=O)c2c(C)cc(=O)[nH]c21 (stereo not given) | 3.4 | 531.3* | 7.0 | -0.4 | -0.3 | 0.2
COc1ccc(NC(=O)C(CC(=O)O)Cc2ccc(Cl)cc2)cc1 (stereo not given) | 1.8 | 21.8 | -9.0 | -3.0 | -1.7 | .

Screening data deposited in PubChem BioAssay by several laboratories.
